# Source: PubChem BioAssay (National Center for Advancing Translational Sciences (NCATS))
# HCV inh = inhibitors of hepatitis C virus infection; Huh7.5.1 HCVcc-Cre infection, luciferase reporter, 44 h; Potency, µM (top dose mostly 41.8 µM), without a hit: at the top dose activity change, negative = inhibition, most hits filed as inhibitors; 3.4% of 340,000 active; AID 651820; active means well fitted inhibition curve with a large enough effect; inconclusive means small, poorly fitted or top-dose-only effect, or another doubt; inactive means no such curve, though single readings can be large or run the other way; further: potency means the concentration at half of the fitted maximal effect
#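 Reporter virus HCVcc-Cre (~0.5 moi) infects cells exposed to compound; seeding density 1,000 cells/well with 4 h settling beforehand. Luminescence, 15 sec read, taken 44 h post-infection following a 15 min RT substrate incubation.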
# FMDV antiviral = antivirals against foot and mouth disease virus. 1.2% of 410,000 active. FMDV antiviral cell-based qHTS. AID 1159524. Potency, µM (titrated, usually from 57.9 µM), for inactives: top-dose activity change, negative = inhibition, most hits filed as inhibitors; calls by dose curve; tested in HEK293T cells; further: read-out not given here; potency means the concentration at half of the fitted maximal effect; nearly all actives have a fitted effect of over 45% in size
# Vaccinia Venus = vaccinia inhibition (Venus reporter); Vaccinia virus Venus reporter expression, fluorescence; Potency, µM (top dose mostly 36.5 µM), for inactives: top-dose activity change, negative = inhibition, actives largely listed as inhibitors; 0.46% of 330,000 active; calls by dose curve; tested in A549 cells; further: potency means the concentration at half of the fitted maximal effect; nearly all actives have a fitted effect of over 30% in size
# VACV mCherry inh = inhibitors of vaccinia virus infection (mCherry reporter signal). Vaccinia virus mCherry reporter infection, fluorescence. Potency, µM (series often up to 36.5 µM), inactives show top-dose activity change, negative = inhibition, most hits filed as inhibitors. 0.63% of 310,000 active. AID 720579; calls by dose curve; tested in A549 cells; further: potency means the concentration at half of the fitted maximal effect; nearly all actives have a fitted effect of over 35% in size
# HCMV antiviral = human cytomegalovirus inhibition | HFF cells, HCMV-luciferase reporter, 72 h; active compounds read low | activity change, negative = inhibition, % at 57.5 µM | 4.5% of 410,000 active; in the data active means activity change below about -60%; inconclusive means no clear call, values can overlap the other calls; inactive means above about -39%
#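 Screen run at 2 compound doses on HFFs infected with reporter HCMV, MOI 1 PFU/cell. Luciferase activity from cell lysates at 72 h post infection gave inhibition relative to buffer-only and Salinomycin wells.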
# * marks the source's active call; other numbers are inactive results; i = inactive; ? = inconclusive; . = no result given; [ ] = another dose, or the depositor's remark. An excerpt weighted towards active compounds, which were near 7.3% of everything screened. On the % scale 0 is the no-effect control and ±100 the full control effect.
SMILES,HCV inh,FMDV antiviral,Vaccinia Venus,VACV mCherry inh,HCMV antiviral
COc1cccc(C(NC(C)=O)c2ccc3cccnc3c2O)c1 (configuration not stated),4.5µM*,-18%,?,?,-99*
CCCn1nc(NC(=O)c2cccs2)c2cc3ccccc3nc21,11µM*,7%,.,.,2
CCCCOc1ccc(Br)cc1CSC(=N)N,2µM*,13µM*,-16%,-26%,-98*
COc1cc2c3cc1Oc1c(OC)c(OC)cc4c1[C@H](Cc1ccc(cc1)Oc1cc(ccc1O)C[C@H]3N(C)CC2)N(C)CC4,11µM*,-4%,?,?,-36
CSc1nc2nccc(-c3ccc(Oc4ccccc4)cc3)n2n1,11µM*,-28%,?,.,-17
CC(=O)Nc1c(-c2cc(=O)oc3cc(C)ccc23)oc2ccccc12,-5%,-16%,.,.,?
O=C1CCC2S/C(=C/Nc3ccc(C(F)(F)F)cc3)C(=O)N12 (configuration not stated),18%,8.9µM*,-16%,-4%,-78*
Nc1c(Cl)ncnc1N/N=C/c1cccnc1,9%,-8%,6%,-14%,-13
Fc1ccc(-c2cc(-c3nnc4n3CCCCC4)c3ccccc3n2)cc1,?,-21%,.,.,29
CC(C)c1ccc(/C=C(\C#N)c2nc(-c3ccc(O)cc3)cs2)cc1,.,-23%,?,-23%,-87*
Cc1ccc(CNC(=O)CN(c2ccc(C(C)C)cc2)S(=O)(=O)c2c(C)noc2C)cc1,-9%,-12%,.,.,10
COc1ccc(-c2csc(NC(=O)C3CCN(C(=O)c4ccc(F)cc4)CC3)n2)cc1OC,.,35µM*,?,-28%,.
Cc1cccc(Oc2nc3ccccn3c(=O)c2/C=C(\C#N)C(=O)NC2CCS(=O)(=O)C2)c1C (configuration not stated),-4%,?,-16%,-24%,-96*
Cc1ccc(CCNC(=O)C2CCN(S(=O)(=O)c3ccc4c(ccn4C)c3)CC2)cc1,.,-22%,-6%,-12%,9
Cc1ccc(Nc2nc(-c3cccnc3)cs2)cc1C,?,-2%,.,.,121
Cc1c(Cl)cccc1NC(=O)Cn1cc(C(=O)C2CCCCC2)c2ccccc21,.,?,-26%[7.34 µM],-26%[7.34 µM],-70*
OCCCNc1ncnc2oc(-c3ccccc3)c(-c3ccccc3)c12,?,-28%,.,.,-17
COc1ccc(NC(=S)NC(NC(=O)c2cccc3ccccc23)C(Cl)(Cl)Cl)c([N+](=O)[O-])c1 (configuration not stated),10µM*,.,-21%,-20%,-17
O=C(CCC1CCCCC1)NC1CCCCC1,14%,30%,-16%,-3%,-28
COc1ccc(-c2c(C)nn(-c3ccccc3)c2N)cc1,2%,80%,-14%,-5%,64
CC(C)Cn1c(SCC#N)nc2ccccc2c1=O,-13%,0%,-14%,-13%,-101*
O=C(O)CSc1cc(NS(=O)(=O)c2cccc([N+](=O)[O-])c2)c2ccccc2c1O,11µM*,10µM*,?,10µM*,0
CCC(CC)C(=O)OCc1cc(=O)n2nc(C3CC3)sc2n1,.,47%,-14%,i,-8
COc1ccc(-c2nc(NC(=O)C3CC(=O)N(c4ccc5c(c4)OCCO5)C3)sc2C)cc1 (configuration not stated),?,?,?,?,-96*
O=C(Nc1ccc(O)cc1)c1ccccc1OCc1ccccc1,14µM*,-29%,.,.,-77*
SMILES,HCV inh,FMDV antiviral,Vaccinia Venus,VACV mCherry inh,HCMV antiviral
Cn1cc(CN2CCC(C(=O)Nc3ccc(Oc4ccccc4F)cc3)CC2)cn1,11µM*,?,.,.,?
COc1ccc(-c2nnc(C3CCN(S(=O)(=O)c4ccc(C)c(C)c4)CC3)o2)cc1,.,-28%,-20%,-22%,20
CCCC1NC(C(=O)O)Cc2c1[nH]c1ccccc21 (configuration not stated),3%,-4%,5%,-8%,7
CC(C)NC(=O)Cn1ncn2c(cc3cc(F)ccc32)c1=O,.,13%,6%,-1%,5
CCN(CC)C(=O)C1CCCc2c1[nH]c1ccc(Cl)cc21 (configuration not stated),?,-2%,5%,9%,1
CCc1ccc([C@@H]2CC=C(C(=O)O)[C@H](c3ccc(C(C)(C)C)cc3)N2S(=O)(=O)c2ccc(C)cc2)cc1,4%,?,-20%,?,-36
O=C(Nc1ccc2c(c1)CCCN2C(=O)c1cccs1)c1ccccc1Cl,.,-17%,3%,-6%,-67*
NS(=O)(=O)c1ccc(CCNC(=O)CN2CCN(c3cccc(Cl)c3)CC2)cc1,?,?,?,?,-89*
C=CCn1c(SCC(=O)Nc2cccc3ccccc23)nnc1-c1cnccn1,-11%,20%,.,.,14
CCN(c1ccccc1)S(=O)(=O)c1cc(C(=O)Nc2cccc(Cl)c2)ccc1F,?,20µM*,?,?,-95*
CCc1ccc(NC(=O)C2CCN(S(=O)(=O)c3cccs3)CC2)cc1,4.5µM*,?,-29%,-7%,-65*
CC(NC(=O)Nc1cccc([N+](=O)[O-])c1)(C(F)(F)F)C(F)(F)F,-21%,?,?,?,-93*
COc1ccc(NC(=S)Nc2cccc([N+](=O)[O-])c2)cc1,-14%,21%,.,.,-96*
CC(=O)NC(c1ccc(C)cc1)c1cc(Cl)c2cccnc2c1O (configuration not stated),5.6µM*,-19%,?,?,-102*
CCc1ccc(NC(=O)Nc2ccccc2OCc2cc(=O)n3ccccc3n2)cc1,.,-15%,-11%,i,62
Cc1cnc(NC(=O)CSc2nnc3ncccn23)s1,10%,-10%,0%,-4%,?
Cc1cccc(C(=O)OC(C)C(=O)Nc2ccc(S(=O)(=O)N3CCCC3)cc2)c1O (configuration not stated),?,-20%,-11%,-15%,-14
CCCN1C/C(=C/c2cccc([N+](=O)[O-])c2)C(=O)/C(=C/c2cccc([N+](=O)[O-])c2)C1,?,2.5µM*,-14%,-4%,-105*
COc1ccc(/C=C/C(=O)c2ccc(OC)cc2OC)cc1,?,52%,-10%,?,-30
C=CCn1c(SCC(=O)N2CCN(c3ccccc3)CC2)nnc1-c1ccco1,?,-10%,.,.,-29
COc1ccc2c3c(n(C)c2c1)[C@H](CO)N(C(C)=O)CC31CCN(C(=O)C2CCOCC2)CC1,.,.,.,.,36
CCc1nc(Nc2ccncc2)c2oc3ccccc3c2n1,?,-21%,?,?,-105*
O=C(CCCSc1nc2ccccc2[nH]1)N1CCN(c2ccccc2)CC1,?,?,.,.,-16
CN(CCO)C(=O)c1cn(C2CCN(Cc3cccc(C(F)(F)F)c3)CC2)nn1,.,-10%,-5%,-2%,.
COc1c(N2CCN(C(=S)NCc3ccccc3)C(C)C2)c(F)cc2c(=O)c(C(=O)O)cn(C3CC3)c12 (configuration not stated),10µM*,-23%,13µM*,.,-67*
CC1(CCc2ccc3c(c2)OCO3)NCCc2c1[nH]c1ccccc21 (configuration not stated),11µM*,-23%,.,.,-87*
